Screens deposited in PubChem by several laboratories.
A selection: hits, their analogues and other compounds. The true share with any hit is near 1.8%.
MBD2 DNA inh: inhibitors of human MBD2 binding to methylated oligonucleotide; TR-FRET; inhibition, % at 4.4 µM; actives 0.31% (n = 370,000); Q9UBB5; in the data active = inhibition above about 13%
UBC13 inh: blocks human UBC13 polyubiquitin chain formation; actives 0.47% (n = 330,000); P61088; TR-FRET; inhibition, % at 20 µM; in the data active = inhibition above about 45%, passing the limit was not always enough
UHRF1 MBD2 ctr: blocks human UHRF1 binding to methylated DNA. inhibition, % at 4.4 µM. Q96T88. actives 0.75% (n = 370,000). UHRF1 binding to methylated oligo, TR-FRET;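 also: UHRF1 SRA domain binding a hemimethylated CpG hairpin DNA probe; 0% = median of test compound wells and 100% = reference inhibitor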
Neddyl block: blocks human cullin neddylation; P61081+Q13564; TR-FRET cullin neddylation, biochemical; calls only at 25 µM; actives 0.58% (n = 360,000); in the data active = inhibition above about 36%
Target sequence (P61081 whole entry, looked up): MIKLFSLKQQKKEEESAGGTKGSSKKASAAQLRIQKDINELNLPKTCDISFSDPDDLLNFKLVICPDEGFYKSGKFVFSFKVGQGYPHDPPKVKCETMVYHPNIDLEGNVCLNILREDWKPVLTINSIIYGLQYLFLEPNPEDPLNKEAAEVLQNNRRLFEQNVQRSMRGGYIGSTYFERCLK
Target sequence (Q13564 whole entry, looked up): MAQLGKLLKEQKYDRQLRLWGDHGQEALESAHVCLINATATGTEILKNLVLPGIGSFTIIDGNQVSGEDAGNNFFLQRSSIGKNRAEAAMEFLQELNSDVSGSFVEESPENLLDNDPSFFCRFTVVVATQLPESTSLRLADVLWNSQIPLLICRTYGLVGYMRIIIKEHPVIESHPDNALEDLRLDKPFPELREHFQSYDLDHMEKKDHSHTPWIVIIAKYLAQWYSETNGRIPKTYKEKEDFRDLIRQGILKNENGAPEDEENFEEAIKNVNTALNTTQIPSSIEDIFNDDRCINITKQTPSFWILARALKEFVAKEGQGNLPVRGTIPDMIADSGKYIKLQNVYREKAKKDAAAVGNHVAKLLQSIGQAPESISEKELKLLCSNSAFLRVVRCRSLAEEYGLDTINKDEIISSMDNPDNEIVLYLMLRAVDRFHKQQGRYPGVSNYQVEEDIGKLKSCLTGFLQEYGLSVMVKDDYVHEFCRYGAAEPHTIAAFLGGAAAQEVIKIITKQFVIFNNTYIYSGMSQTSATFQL
UHRF1 ctr MBD2: counter-screen for MBD2 inhibitors: human UHRF1 methylated DNA binding inhibitors. UHRF1 binding to methylated oligonucleotide, TR-FRET. actives 25% (n = 1,000). inhibition, % at 4.4 µM. shares compounds with MBD2 DNA inh;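 also: UHRF1 SRA domain binding a labeled hemimethylated CpG hairpin DNA; 0% = vehicle only and 100% = reference inhibitor with vehicle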
MBD2 DBD conf: confirmation of human MBD2-DBD methylated oligonucleotide binding inhibitors; shares compounds with MBD2 DNA inh; TR-FRET MBD2-DBD binding to methylated oligonucleotide; inhibition, % at 4.4 µM; actives 26% (n = 1,000); AID 720531; in the data active = inhibition above about 14%
An asterisk follows results filed as active; i = inactive; x = no result given; + = active, no number. Rule as the data show it, unless noted: active = inhibition above about 21%; inactive = the rest.

SMILES	MBD2 DNA inh	UBC13 inh	UHRF1 MBD2 ctr	Neddyl block	UHRF1 ctr MBD2	MBD2 DBD conf
O=C(Nc1cccc([N+](=O)[O-])c1)Nc1cccc([N+](=O)[O-])c1	4.9	10.4	4.5	i	x	x
Cc1c(Nc2c3ccccc3nc3ccccc23)c(=O)n(-c2ccccc2)n1C	24.4*	-65.2	-2.4	i	0.6	-5.4
Cc1ccc(S(=O)(=O)Oc2ccccc2[N+](=O)[O-])cc1	14.3*	x	-1.2	i	2.0	2.2
COc1ccccc1NC=C1C(=O)OC(C)(C)OC1=O	7.2	-3.1	4.9	i	x	x
O=C(c1ccc(S(=O)(=O)N2CCC(c3nc4ccccc4[nH]3)CC2)cc1)N1CCOCC1	14.0*	-0.6	21.7*	i	6.0	8.7
S=C1NC[C@H](c2ccccc2)N1CCCCC1CCCCC1	-3.2	8.3	-5.1	i	x	x
COc1ccc(CC(=O)Nc2cccc(S(=O)(=O)N3CCCCC3)c2)cc1	39.6*	9.2	-2.5	i	2.2	1.8
Cc1c(Cl)cccc1NC(=O)CNC(=O)c1cn(-c2ccccc2)nc1-c1cccnc1	6.9	-12.2	1.2	i	x	x
S=C(NCCc1ccccc1)N1CCOCC1	0.2	-1.9	-2.6	i	x	x
CC(=O)Nc1ccc2nc(C)n(Cc3ccc(Cl)cc3)c(=O)c2c1	14.6*	4.1	22.7*	i	6.4	2.5
CC1=CCC2C(=O)N(C(C)c3ccccc3)C(=O)C2C1 (centres undefined)	0.3	9.2	1.2	i	x	x
Cc1ccc(Cc2c(-c3ccccc3)nc3cc(C)ccn23)cc1	16.7*	x	26.9*	i	13.3	5.5
CCCc1cc(=O)[nH]c2nnc(SCC(=O)Nc3cccc(NC(C)=O)c3)n12	15.5*	-5.8	1.1	i	4.7	6.0
NC(=O)COC(=O)c1cc(Cl)cc(Cl)c1N	32.3*	13.6	4.6	x	2.8	1.7
O=[N+]([O-])c1ccc(Cl)c(C2Nc3cccc4cccc(c34)N2)c1	-8.3	-1.8	6.0	i	x	x
COc1ccc(-c2cc(C(=O)NNC(=O)c3csc(N4CCOCC4)n3)c3ccccc3n2)cc1OC	1.6	3.4	2.4	i	x	x
CCOC(=O)c1[nH]c2ccc(OC)cc2c1NC(=O)c1ccc(OC)c(OC)c1	15.2*	-9.9	2.4	i	6.2	2.3
COc1ccc(C)c2sc(N(CCCN(C)C)C(=O)c3ccc4c(c3)OCCO4)nc12	1.5	10.6	0.3	i	x	x
CCCCn1nnnc1C1(C)CCC(=O)N1CCCn1ccnc1 (centres undefined)	13.7*	x	17.4	i	16.6	15.8*
O=C(Cn1nc(-c2ccccc2Cl)ccc1=O)Nc1ccccc1-c1ccccc1	43.0*	-1.2	-1.4	i	7.6	1.9
COc1ccc2sc(-c3ccccc3OC)c(C#CCCO)c2c1	14.7*	4.8	16.8	i	8.8	6.5
CCCCCCCCCCCC(=O)NC(Cc1ccc(OC)c([N+](=O)[O-])c1)C(=O)O (centres undefined)	7.1	-17.5	12.4	i	x	x
CCC(=O)Nc1ccc(C(=O)COC(=O)c2nc3nccc(C)n3n2)cc1	34.0*	-20.6	55.5*	i	31.3*	29.9*
COc1cc(NC(C)=O)c2ncccc2c1Br	5.0	x	-4.5	i	x	x
O=C(NCCN1CCN(C(=O)c2ccc(F)cc2)CC1)c1ccc(F)cc1	13.9*	-2.0	-0.1	i	10.5	3.0
SMILES	MBD2 DNA inh	UBC13 inh	UHRF1 MBD2 ctr	Neddyl block	UHRF1 ctr MBD2	MBD2 DBD conf
CN1C(=O)CSC1=NCC12CC3CC(CC(C3)C1)C2	3.9	5.8	6.0	i	x	x
O=C(COC(=O)c1cc2c(s1)CCC2)Nc1ccc(F)cc1	14.9*	-12.1	27.5*	i	32.0*	19.3*
Cn1ccnc1SCC(=O)Nc1nc2ccccc2s1	14.4*	6.8	4.7	i	4.8	0.8
C#CCNC(=O)C[C@H]1C[C@@]2(C(=O)OC)C(=C[C@H](C3CCCC3)O[C@@H]2C)N(CCCCCCCC)C1=O	-2.3	x	1.3	x	x	x
N=C1C(=O)OCC1c1ccccc1NC(=O)Nc1ccccc1 (centres undefined)	-2.6	-6.3	-1.4	i	x	x
Clc1ccc(-n2ncc3c(N4CCCCCC4)ncnc32)cc1	-0.3	20.3	3.0	i	x	x
c1ccc(CCNc2nc(-c3ccccn3)cs2)cc1	2.0	8.1	-2.4	i	x	x
Cc1ccc(S(=O)(=O)NC2=NCN(CCOC(=O)c3ccccc3)CN2)cc1	-0.8	19.0	2.2	i	x	x
O=C1CCC(CCC(=O)N2CCCC(C(=O)c3ccc4c5c(cccc35)CC4)C2)=NN1 (centres undefined)	0.8	11.8	-3.6	i	x	x
N#CCc1nn2c3c(cnc2c1C#N)C(=O)CCC3	-0.1	-18.5	3.1	i	x	x
Cc1ccccc1NC(=O)C1Cc2ccccc2CN1C(=O)OCc1ccccc1 (centres undefined)	5.3	-4.8	7.1	i	x	x
O=C(COC(=O)/C=C/c1cccc([N+](=O)[O-])c1)Nc1ccc(Cl)cn1	2.6	-10.2	-4.1	i	x	x
COc1ccc(C(c2c(NC(=O)c3ccccc3)sc(C)c2C)N2CCN(CCO)CC2)cc1 (centres undefined)	0.4	8.9	0.5	i	x	x
CSC1=NCCN1C(=O)c1c(-c2c(F)cccc2Cl)noc1C	2.7	1.0	-3.5	i	x	x
CC(=O)c1sc2nc(-c3ccco3)ccc2c1N	45.1*	-2.6	91.6*	+	28.1*	6.8
CCC(=O)c1ccc(OCC(=O)OC(C)C(=O)NCc2ccc3c(c2)OCO3)cc1 (centres undefined)	79.0*	-3.7	-0.9	i	9.3	2.2
CCCn1c(N)c(N2CCCCC2)c(=O)n(CC(=O)Nc2ccc(OC(F)(F)F)cc2)c1=O	17.6*	0.6	23.7*	i	15.4	2.4
CCOC(=O)C(=O)N(C)c1c(CC)nc2c(OCc3ccc(Cl)cc3)cccn12	-4.5	x	-0.2	i	x	x
COc1cccc2c1C(=O)c1c(O)c3c(c(O)c1C2=O)C[C@](O)(C(C)=O)C[C@H]3O[C@@H]1C[C@@H](N)[C@@H](O)[C@@H](C)O1	111.5*	-335.6	93.0*	i	100.7*	110.9*
C=CCN1[C@H](CO)[C@H](c2ccc(C#CC3(O)CCCC3)cc2)[C@@H]1C#N	13.6*	x	19.0	x	5.0	10.9
C/C(=N\NC(=O)c1nc2ccccn2c1C)c1cccc([N+](=O)[O-])c1	57.8*	-3.6	-0.3	i	3.9	2.8
O=C(/C=C/c1ccco1)NC(=S)Nc1ccc(C(=O)O)cc1	48.2*	-9.5	86.8*	i	75.5*	30.4*
O=C(CSc1nc2ccsc2c(=O)n1CC1CCC(C(=O)O)CC1)c1ccc(Cl)cc1 (centres undefined)	18.8*	-18.6	14.0	i	16.4	9.8
O=C1COc2ccc(C(=O)COC(=O)/C=C/c3ccc(Br)o3)cc2N1	18.8*	18.9	45.6*	i	43.8*	32.4*
